In PubChem BioAssay (EPA / NIEHS):
Records with an inconclusive call do not appear. Activity calls are given as the source filed them. Rule for the calls: active = hit-call score of the fitted dose curve at least 0.9, where 1 is the maximum; inconclusive = response in the unintended direction; inactive = score below 0.9.

What follows are compounds tested on Cytochrome P450 2B6 (Homo sapiens) (UniProt P20813) (assay: CLD_CYP2B6_24hr: CellzDirect (CLD) Gene Expression Assay for xenobiotic metabolism (CYP2B6) at 24 hours (AID 2283686)).
Experimental: CLD_24hr is a cell-based, multiplexed-readout assay that uses hepatocyte, a human liver primary cell, with measurements taken at 24 hours after chemical dosing in a 96-well plate.CLD_CYP2B6_24hr is one of 16 assay component(s) measured or calculated from the CLD_24hr assay. It is designed to make measurements of mRNA induction, a form of inducible reporter, as detected with chemiluminescence signals by Quantitative Nuclease Protection Assay (qNPA) technology.Data from the assay component CLD_CYP2B6_24hr was analyzed at the endpoint, CLD_CYP2B6_24hr, in the positive analysis fitting direction relative to DMSO as the negative control and baseline of activity. Using a type of inducible reporter, gain-of-signal activity can be used to understand changes in the reporter gene as they relate to the gene CYP2B6. Furthermore, this assay endpoint can be referred to as a primary readout. To generalize the intended target to other relatable targets, this assay endpoint is annotated to the cyp intended target family, where subfamily is xenobiotic metabolism.
Human hepatocyte cultures were treated daily for two consecutive days with fresh dosing solutions containing appropriate concentrations of the 320 ToxCast chemicals (chemical identities were blinded to CellzDirect and other ToxCast collaborators), vehicle control (0.2% DMSO), and positive control inducers as summarized in Table 1. Due to the large number of treatment groups and chemicals examined, the ToxCast chemicals were divided into two groups (spanning two independent cultures of hepatocytes from separate donor preparations (Hu778: ToxCast plates 1 and 2; Hu776: ToxCast plates 3 and 4). Each preparation of human hepatocyte cultures was treated with respective vehicle control, medium only control, set of six positive controls/reference chemicals for the five hepatic receptor pathways, and a subset of eight of the ToxCast chemicals (indoxacarb, pyrithiobac-sodium, norflurazon, cyhalofop-butyl, methomyl, thiram, acetochlor, and propiconazole). These replicate data, coupled with internal replicates designed within the blinded ToxCast chemical library, provided additional data to evaluate interindividual differences between hepatocyte preparations and their potential impact on chemical profiles.Cell morphology and integrity were evaluated using phase-contrast microscopy as an indicator of hepatocyte cell health (Tyson & Green, 1987). Cultures for each treatment group (i.e., media, vehicle [0.2% DMSO], positive control inducers [multiple concentrations], and the ToxCast chemicals [multiple concentrations]) were observed and cell morphology was assessed relative to vehicle control cultures at each harvest time point (0, 6, 24, or 48 h). […] Images were evaluated at the conclusion of the study to assess changes in cell integrity and account for the effects of chemical exposure on uncharacteristic changes in concentration-dependent gene expression profiles. The results from these determinations of apparent cytotoxicity were annotated (yes/no) alongside the corresponding qNPA data for reference.At the conclusion of each treatment period, hepatocyte cultures (96-well) were washed with 1 volume of HBSS, lysed by addition of 25 ul ArrayPlate lysis buffer (HTG, Tucson, AZ), and 70 ul/well of Denaturation Oil, denatured by incubation at 95C for 10 min, and frozen at approximately -70C until analysis by nuclease protection assay (qNPA) (Roberts et al., 2007). For qNPA analysis, cell lysates were thawed at 50C for approximately 30 min, qNPA probes were added, and samples were incubated at 95C for 10 min to begin the detection process by denaturing the target RNA, dissociating the duplexes and secondary structure hybridization. At the conclusion of the hybridization period, S1 nuclease reagent was added to each sample to digest all nonprotected nucleotides at 50C for 60-90 min. […]
CCCCOCN(C(=O)CCl)c1c(CC)cccc1CC was tested, and the AC50 was 1.11 µM (active).
In the case of Cc1nc(N(C)C)nc(OC(=O)N(C)C)c1C, the AC50 is reported as 4.29 µM (active).
In the case of CCSC(=O)N1CCCCCC1, the AC50 is reported as 0.302 µM (active).
For CCCN(CC)CC1COC2(CCC(C(C)(C)C)CC2)O1 (stereo not given), the AC50 was 9.21 µM (active).
With COC(=O)N(C(=O)N1CO[C@@]2(C(=O)OC)Cc3cc(Cl)ccc3C2=N1)c1ccc(OC(F)(F)F)cc1 the AC50 was 1.9 µM (active).
CCCCC(C#N)(Cn1cncn1)c1ccc(Cl)cc1 (stereo not given) was tested, and the AC50 was 9.62 µM (active).
In the case of CC1(C)C(C=C(Cl)Cl)C1C(=O)OC(C#N)c1cccc(Oc2ccccc2)c1 (stereo not given), the AC50 is reported as 4.4 µM (active).
With OC(c1ccc(Cl)cc1)(c1ccc(Cl)cc1)C(Cl)(Cl)Cl the AC50 was 4.08 µM (active).
With Clc1cccc(C(Cl)(Cl)Cl)n1 the AC50 was 0.325 µM (active).
For CCC(C)n1c(=O)[nH]c(C)c(Br)c1=O (stereo not given), the AC50 was 1.56 µM (active).
Nc1c(Cl)c(F)nc(OCC(=O)O)c1Cl was tested, and the outcome was “inactive”.
In the case of COc1ccc(-c2ccccc2)cc1NNC(=O)OC(C)C, the AC50 is reported as 4.09 µM (active).
COCC(C)N(C(=O)CCl)c1c(C)csc1C (stereo not given) was tested, and the AC50 was 11.9 µM (active).
In the case of CSC(=O)c1c(C(F)F)nc(C(F)(F)F)c(C(=O)SC)c1CC(C)C, the AC50 is reported as 1.22 µM (active).
With CC(C)C1(C)N=C(c2ncccc2C(=O)O)NC1=O (stereo not given) the AC50 was 0.000671 µM (active).
N#Cc1c(Cl)cccc1Cl was tested, and the AC50 was 4.46 µM (active).
With C=CCOC(=O)C(C)(C)OC(=O)c1cc(-n2c(=O)cc(C(F)(F)F)n(C)c2=O)ccc1Cl the AC50 was 0.173 µM (active).
CCOP(=O)(OCC)Oc1nc(Cl)c(Cl)cc1Cl was tested, and the AC50 was 0.405 µM (active).
Cc1ccc(N=CN(C)C=Nc2ccc(C)cc2C)c(C)c1 was tested, and the outcome was “inactive”.
With Cc1cnc(C2=NC(C)(C(C)C)C(=O)N2)c(C(=O)O)c1 (stereo not given) the outcome was “inactive”.
In the case of COCC(=O)N(c1c(C)cccc1C)C(C)C(=O)OC (stereo not given), the AC50 is reported as 4.09 µM (active).
With CCCC(=NOCC)C1=C(O)CC(CC(C)SCC)CC1=O (stereo not given) the AC50 was 28.9 µM (active).
In the case of COC(=O)NS(=O)(=O)c1ccc(N)cc1, the outcome is reported as “inactive”.
In the case of CS(=O)(=O)c1ccc(C(=O)C2C(=O)CCCC2=O)c([N+](=O)[O-])c1, the outcome is reported as “inactive”.
Nc1cnn(-c2ccccc2)c(=O)c1Cl was tested, and the outcome was “inactive”.
CC(C)=CC1C(C(=O)OCc2coc(Cc3ccccc3)c2)C1(C)C (stereo not given) was tested, and the AC50 was 5.63 µM (active).
With COP(=S)(OC)Oc1ccc([N+](=O)[O-])c(C)c1 the AC50 was 0.692 µM (active).
In the case of CN=C=S, the outcome is reported as “inactive”.
O=P(O)(O)CCCl was tested, and the outcome was “inactive”.
In the case of CCOC(=O)C(C)OC(=O)c1cc(Oc2ccc(C(F)(F)F)cc2Cl)ccc1[N+](=O)[O-] (stereo not given), the AC50 is reported as 10.3 µM (active).
In the case of CC(C)Oc1cccc(NC(=O)c2ccccc2C(F)(F)F)c1, the AC50 is reported as 4.95 µM (active).
In the case of Clc1nc(Cl)nc(Nc2ccccc2Cl)n1, the outcome is reported as “inactive”.
For CS(=O)(=O)c1cc(C(F)(F)F)ccc1C(=O)c1cnoc1C1CC1, the AC50 was 6.01 µM (active).
CC(C)(C)C(=O)C(Oc1ccc(Cl)cc1)n1cncn1 (stereo not given) was tested, and the AC50 was 4.5 µM (active).
O=C(Nc1ccccc1-c1ccc(Cl)cc1)c1cccnc1Cl was tested, and the AC50 was 0.427 µM (active).
In the case of CNC(=O)Oc1cccc2ccccc12, the AC50 is reported as 7.28 µM (active).
With CC(C)N1C(=O)N(c2ccccc2)CSC1=NC(C)(C)C the AC50 was 4.23 µM (active).
In the case of N#Cc1c[nH]cc1-c1cccc2c1OC(F)(F)O2, the AC50 is reported as 3.97 µM (active).
With CCN(CC)C(=O)C(C)Oc1cccc2ccccc12 (stereo not given) the outcome was “inactive”.
Cc1c(COC(=O)[C@@H]2[C@H](/C=C(\Cl)C(F)(F)F)C2(C)C)cccc1-c1ccccc1 was tested, and the AC50 was 4.37 µM (active).
